Beta cell apopt: blocks beta cell apoptosis. INS-1E cytokine-induced death, ATP luminescence, 48 h; percent of positive-control rescue, neutral wells zero. protection from apoptosis, % (no concentration beside the values). 300,000 tested, 0.8% active. AID 435005;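 active = Every replicate reaches about 75%, or at least half do and their mean reaches it too, limit read from the data; inconclusive = At least half of replicates reach the limit but their mean does not; inactive = Under half of replicates reach the limit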;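 note: higher means more ATP so stronger rescue from cytokine killing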
Shn3 3UTR inh: Schnurri-3 reporter inhibition in Clone20 osteoblasts; AID 588674; Clone20 osteoblast Shn3 3'UTR firefly luciferase, 24 h; 360,000 tested, 0.52% active; inhibition, % at 12.5 µM;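 active = mean inhibition of at least 75% with every replicate also reaching 75%; inconclusive = mean inhibition at least 75% but some replicate below; inactive = mean inhibition below 75%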
CSC inhib: blocks cancer stem cells | cancer stem cell-like cells viability, luminescence | inhibition, % at 7.5 µM | 300,000 tested, 1.1% active; in the data active = inhibition above about 75%; inconclusive = no clear call, values can overlap the other calls; tested in HMLE shEcad cells
Calb FLC: C. albicans growth modulation with fluconazole. C. albicans CaCi-2 (fluconazole-resistant clinical isolate) + fluconazole, Alamar Blue growth, 48 h. growth inhibition, % (no concentration beside the values). 300,000 tested, 0.57% active;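 active = growth inhibition above about 58% in most replicates, limit read from the data, passing the limit was not always enough; inconclusive = exactly half the replicates above a set limit; inactive = most replicates below a set limit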;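 note: all wells also contain fluconazole at 8 µg/ml as a sub-toxic cotreatment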
PfHsp90 set2: reduces growth (ATP signal) of yeast expressing P. falciparum Hsp90; AID 504621; 310,000 tested, 0.32% active; S. cerevisiae expressing PfHsp90, BacTiter-Glo ATP, 48 h; yeast lacking PDR1 and PDR3 efflux regulators; inhibition, % at 9.4 µM;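 active = every replicate shows inhibition above about 80%, whatever the replicate mean, limit read from the data; inconclusive = mean inhibition reaches the set limit but some replicate falls short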
Numbers stand for hits; n = inactive; u = inconclusive; x = no result shown; + = active, no number. Shown are actives, neighbours in structure and some others; about 2.2% of the full set was active somewhere.

SMILES | Beta cell apopt | Shn3 3UTR inh | CSC inhib | Calb FLC | PfHsp90 set2
O=[N+]([O-])c1cc(/C=N/NC(=S)Nc2ccccc2Cl)ccc1Cl | n | n | 84 | n | n
CCCCN(C)CC(O)Cn1cc(/C=C/C(=O)c2ccc(C)cc2)c2ccccc21 (stereo not given) | n | n | 82 | n | n
CCc1ccc(CN(C)C(=O)c2cc(COc3cccc4cnccc34)on2)cc1 | 78 | 86 | n | n | n
CC(C)C(NC(=O)/C=C/c1cccc([N+](=O)[O-])c1)C(C)C | n | n | n | n | n
Cc1cc(C)c2[nH]c(O)c(N=NC(=S)NCC3CCCO3)c2c1 (stereo not given) | n | n | n | n | x
COc1ccc(C(C(=O)NC2CCCCC2)N(C(=O)CCl)c2ccc(OC)cc2)cc1 (stereo not given) | n | 92 | n | n | n
Cc1nc(C(=O)NNC(=O)c2c(-c3c(Cl)cccc3Cl)noc2C)cs1 | 86 | n | n | n | n
Cn1c(=O)c2[nH]c(CCCCCCCCc3nc4ccccc4[nH]3)nc2n(C)c1=O | x | 86 | x | x | x
O=C(Cc1ccc([N+](=O)[O-])cc1)N1CCCCCC1 | x | n | n | n | n
Fc1ccc(NC(=S)N2CCCN(c3ccc(C(F)(F)F)cn3)CC2)c(F)c1 | n | 89.4 | n | n | n
CCN(CC)c1ccc(C(NC(=O)C(C)C)c2ccc3cccnc3c2O)cc1 (stereo not given) | x | n | x | x | x
O=C(N/N=C/c1cccc(F)c1)c1c(O)c2ccccc2[nH]c1=O | 101 | n | n | n | n
CCCc1nnc(NC(=O)c2nc(S(=O)(=O)Cc3cccc(C)c3)ncc2Cl)s1 | n | 93 | 108 | n | n
O=C(NNC(=S)NC1CCCCC1)c1sc2ccccc2c1Cl | n | n | n | n | n
Cc1ccc(OCc2nnn(CC(=O)NS(=O)(=O)c3c(C)noc3C)c2-c2ccccc2)cc1 | x | n | x | x | x
CCCCCCCC[n+]1c(C)n(-c2ccccc2)c2ccc(NC(C)=O)cc21 | 102 | n | n | u | n
CC(C)C(=O)NC(c1cccc([N+](=O)[O-])c1)c1ccc2cccnc2c1O (stereo not given) | x | 89 | 100 | n | 119
COc1ccc(C(=O)NNC(=O)Cc2ccc(-c3ccccc3)cc2)cc1OC | n | n | n | n | n
C[C@H](CO)N1C[C@H](C)[C@@H](CN(C)S(=O)(=O)c2ccc(F)cc2)Oc2ccc(NC(=O)Nc3ccc(C(F)(F)F)cc3)cc2C1=O | n | n | 87.4 | x | n
CC(C)CNC(=O)COC(=O)c1c2c(nc3ccccc13)/C(=C/c1cccs1)CC2 | 77.7 | n | n | n | n
CCc1ccc(-n2c(C)cc(/C=N/NC(=O)c3ccncc3)c2C)cc1 | 106 | n | n | n | n
COc1ccc(C(=O)N/N=C(\CCC(=O)O)c2ccc(C(C)(C)C)cc2)cc1OC | n | n | n | n | n
CC1(C)CC(=O)C=C(c2ccc(COC(=O)C3CC3)cc2)C1=O | x | n | x | x | x
C=CCn1c(O)c(C2=c3ccccc3=NC2=O)sc1=Nc1ccc(O)cc1 | n | n | 95 | n | n
Cc1ccc(NC(=O)C(=Cc2ccc(C(=O)O)cc2)C(=O)Nc2ccc(C)cc2C)c(C)c1 | n | u | 159.1 | n | n
SMILES | Beta cell apopt | Shn3 3UTR inh | CSC inhib | Calb FLC | PfHsp90 set2
COc1ccc2c(c1)C=C(C(=O)NCc1ccc(Cl)cc1)CO2 | n | n | x | n | 98.1
CCc1cc2c(SCC(=O)NC3CCCC3)ncnc2s1 | x | n | x | x | x
Cc1nnc(NC(=O)CS(=O)(=O)Cc2ccccc2)s1 | x | n | x | n | n
CCCCC1(c2ccc(F)cc2)NC(=O)N(CC(=O)N2CCN(C(=O)c3ccco3)CC2)C1=O (stereo not given) | x | n | n | n | n
CC(C)n1c(/C=C/[C@H](O)C[C@H](O)CC(=O)O)c(-c2ccc(F)cc2)c2ccccc21 | n | 88.8 | x | x | n
CCc1ccc(C(=O)Nc2cc(S(=O)(=O)N3CCOCC3)ccc2N2CCOCC2)cc1 | n | n | n | x | n
S=c1[nH]nc(C2CCCCC2)n1/N=C/C(Cl)=C\c1ccccc1 | n | n | 109 | n | n
O=c1oc(-c2ccccc2)cc(Cl)c1Cl | n | n | n | n | 117
COc1ccc(/C=N/NC(=S)Nc2ccccc2[N+](=O)[O-])cc1O | n | n | 89 | n | n
Cc1nnc(NC(=O)c2c(-c3ccccc3Cl)noc2C)s1 | n | n | n | 83 | n
O=[N+]([O-])c1ccccc1CN1CCN(Cc2c[nH]c3ccccc23)CC1 | 116 | x | n | n | x
Cc1ccc(Nc2nc(N)c([N+](=O)[O-])c(N3CCC(C)CC3)n2)cc1C | n | n | 85.5 | n | n
N#CC(C#N)=C1C=CC=CN1/C(=C\c1ccco1)C(=O)c1ccccc1 | u | 95.8 | n | x | n
Cc1cccc(Nc2nc(N)c([N+](=O)[O-])c(N3CCCC(C)C3)n2)c1 (stereo not given) | n | n | n | n | 103.5
Cc1ccc(Cl)cc1S(=O)(=O)N1CCC(C(=O)NC2CCN(Cc3ccccc3)CC2)CC1 | n | n | n | n | n
O=C(O)c1ccc(N=N/C(=N\Nc2ccc(C(=O)O)cc2)c2ccccc2)cc1 | n | n | n | n | n
C[C@H](CO)N1C[C@H](C)[C@@H](CN(C)S(=O)(=O)c2ccc(F)cc2)Oc2c(NC(=O)Nc3ccc(C(F)(F)F)cc3)cccc2C1=O | n | n | n | x | n
CN(C)[C@H]1CCN([C@H]2CS(=O)(=O)N[C@@H]2COCc2ccccc2)C1 | x | n | x | x | x
Cc1cccc(Cc2ncc(C(F)(F)F)cc2Cl)c1 | n | n | n | n | n
CCCOc1ccc(/C=N/Nc2cccc([N+](=O)[O-])c2)c(O)c1 | n | n | 113 | n | n
CC(C)(C)N(Cc1ccccc1)C(=O)CN1C(=O)NC2(CCCCCC2)C1=O | n | n | n | x | n
CC(/C=C1\SC(=S)N(c2ccc(C(=O)O)cc2)C1=O)=C\c1ccccc1 | n | n | 76 | n | n
COCCN1C[C@@H](CO)O[C@@H](n2cnc3c(NCc4ccncc4)ncnc32)C1 | x | n | x | x | x
C/C(=N\NC(=O)c1ccccc1OCc1ccc(F)cc1)c1ccccn1 | 94.0 | 93.2 | n | x | n
COc1ccc(Br)cc1CN1CCN(Cc2c[nH]c3ccccc23)CC1 | 79 | n | n | n | n
SMILES | Beta cell apopt | Shn3 3UTR inh | CSC inhib | Calb FLC | PfHsp90 set2
CCN=c1scc(C)n1/N=C/c1ccc(O)c(O)c1O | n | n | n | 88 | n
CC(C)(C)c1ccc2c(c1)OC(C(=O)N/N=C\c1ccncc1)CO2 (stereo not given) | n | n | n | n | n
CCCCn1c(N)c(N(CC(C)C)C(=O)CCCn2c(=O)oc3ccccc32)c(=O)[nH]c1=O | n | n | n | n | n
C/C(=N\NC(=O)c1cccc(Br)c1)c1ccccn1 | 105 | u | 139 | n | n
COC(=O)c1ccc(OCCN2CCCCCC2)cc1 | n | n | n | n | n
O=C(Nc1ccccn1)c1cccc(S(=O)(=O)N2CCCC2)c1 | n | n | n | n | n
C/C(=N\Nc1nc2ccccc2[nH]1)c1ccccn1 | 92 | n | x | n | n
COc1cc2sc(-c3ccccc3OC)c(-c3ccc(OCCN4CCCCC4)cc3)c2cc1OC | 124 | n | 104 | x | n
COc1cccc(CN2CC(C(=O)N(C)CCCC3CCCC3)CCC2=O)c1 (stereo not given) | n | n | n | n | n

Screens as filed in PubChem BioAssay.
